Experimental data from PubChem BioAssay (NCI).
Values joined by “and” are separate entries in the source; they are usually repeats but may differ in a detail not shown here. Equal entries are not always repeated. This is part of a sample that, as a whole, favours compounds with a hit. Of some 83,000 tested, about 20% had one in any assay.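 Treatment: one concentration, 48 hours, 96-well format. Scoring: percent growth, with anything below 10 considered active.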 Unmarked numbers belong to inactive results. Active and inactive are the calls of the source.

What was measured:
Assay in all cases: NCI-60 one-dose screen, 48 h (100 = growth as untreated, 0 = no growth, -100 = all killed)
Conditions in all cases: 10 µM unless noted
SR leukemia = tested on: SR leukemia
RPMI-8226 leukemia = tested on: RPMI-8226 leukemia
OVCAR-8 ovarian = tested on: OVCAR-8 ovarian
OVCAR-5 ovarian = tested on: OVCAR-5 ovarian
OVCAR-4 ovarian = tested on: OVCAR-4 ovarian
SK-OV-3 ovarian = tested on: SK-OV-3 ovarian
IGROV1 ovarian = tested on: IGROV1 ovarian
OVCAR-3 ovarian = tested on: OVCAR-3 ovarian
HS 578T breast = tested on: HS 578T breast
NCI/ADR-RES ovarian = tested on: NCI/ADR-RES ovarian

SMILES	growth (SR leukemia)	growth (RPMI-8226 leukemia)	growth (OVCAR-8 ovarian)	growth (OVCAR-5 ovarian)	growth (OVCAR-4 ovarian)	growth (SK-OV-3 ovarian)	growth (IGROV1 ovarian)	growth (OVCAR-3 ovarian)	growth (HS 578T breast)	growth (NCI/ADR-RES ovarian)
CC[C@H](C)[C@H](NC(=O)[C@@H](N)CCC(N)=O)C(=O)N[C@@H](Cc1ccc(O)cc1)C(=O)N[C@@H](CCCCN)C(=O)N[C@@H](CCCCN)C(=O)N[C@@H](Cc1ccc(O)cc1)C(=O)N[C@@H](CCCNC(=N)N)C(=O)N[C@H](C(=O)N[C@@H](Cc1c[nH]c2ccccc12)C(=O)N[C@@H](Cc1ccc(O)cc1)C(=O)N[C@@H](CCCNC(=N)N)C(=O)N[C@@H](CCCCN)C(=O)N[C@@H](C)C(=O)N[C@@H](Cc1c[nH]c2ccccc12)C(=O)N[C@@H](CCCCN)C(=O)N[C@H](C(=O)N[C@@H](CC(C)C)C(=O)NCC(=O)N[C@@H](CCCCN)C(=O)N[C@H](C(N)=O)C(C)C)C(C)C)[C@@H](C)O	37.8%	17.9%	13%	56.6%	73.5%	42.8%	-33.4% (active)	-1.52% (active)	-13% (active)	-2.5% (active)
CC1=CC(C)(C)NC(=S)N1c1ccc(Cl)cc1	97.8% and 93%	100%	100% and 104%	95% and 104%	103%	122% and 93.2%	96.4%	110% and 104%	102% and 113%	103% and 112%
C#Cc1cc(C(=O)Nc2ccc(CN3CCN(C)CC3)c(C(F)(F)F)c2)ccc1C	58.7%	59.5%	77.4%	74.6%	72.3%	93.2%	75.7%	86.4%	64.7%	82.2%
O=C1c2cc3c(cc2-c2c1c1ccc(Cl)cc1c(=O)n2CCCn1ccnc1)OCO3	-19.4% (active)	-23.6% (active)	11.4%	3.22% (active)	13.7%	8.75% (active)	28.3%	-5.45% (active)	46.3%	-26.4% (active)
O=C1/C(=C/c2cn(-c3ccccc3)nc2-c2ccccc2)SC(=S)N1c1ccccc1	108%	107%	104%	106%	103%	111%	94.5%	109%	101%	103%
Cn1cc(-c2nc3c(F)cc4[nH]ncc4c3c3c2CCCC3)c(C(F)F)n1	-16.9% (active)	27.7%	73%	71.2%	100%	37.2%	51.8%	84.4%	40.4%	77.9%
C=C(CNCCc1ccc(O)cc1)[C@@H]1CC[C@]2(CO)CC[C@]3(C)[C@H](CC[C@@H]4[C@@]5(C)CCC(NCCc6ccc(O)cc6)C(C)(C)[C@@H]5CC[C@]43C)[C@@H]12 (stereo not given in full)	-58.5% (active)	-51.7% (active)	-78.1% (active)	-86.3% (active)	-81.7% (active)	-97.4% (active)	-78.4% (active)	-94.2% (active)	-38.9% (active)	-54.5% (active)
C=CCOc1ccc(/C=C2\SC(=S)N(CCc3ccc(O)cc3)C2=O)cc1	38.6%	76.8%	97.5%	110%	86.5%	115%	59.4%	100%	95%	98.9%
O/N=C(/c1ccccc1)c1ccc2c3c(cccc13)CC2	67% and 66.6%	75.2% and 70.4%	87.7%	97.7% and 95.4%	83.9% and 77.1%	99.3% and 97.4%	97.8% and 98%	99.4% and 93.3%	94.4% and 90.2%	92.8% and 88.6%
C=C(CN1CC=CCC1)[C@@H]1CC[C@]2(COC(C)=O)CC[C@]3(C)[C@H](CC[C@@H]4[C@@]5(C)CC[C@H](O)C(C)(C)[C@@H]5CC[C@]43C)[C@@H]12	90.4%	84.2%	96.1%	132%	92.2%	115%	112%	100%	103%	98.3%
COc1ccc(Cl)cc1Nc1nc(C(F)(F)F)ccc1C(=O)N/N=C/c1ccc(N(C)C)cc1	7.32% (active)	108%	99.8%	79.5%	87.1%	11.8%	96.4%	147%	101%	90%
COc1cccc(C2C(C#N)=C(N)Oc3cc(OCCCCCC[P+](c4ccccc4)(c4ccccc4)c4ccccc4)ccc32)c1 (stereo not given)	-48.8% (active)	-36.4% (active)	1.01% (active)	-2.3% (active)	2.58% (active)	-33.5% (active)	-55.8% (active)	-81.3% (active)	-16.5% (active)	85.2%
CC(=O)c1c(C)nc2ccccc2c1/C=C/c1cccc(C)c1	23.3%	56%	69.4%	83.6%	67.2%	69.7%	48.1%	45.5%	62.5%	29.8%
CCOc1ccc(C(=O)Cc2ccccc2)cc1	93.4% and 92.3%	106% and 95%	109% and 106%	103% and 109%	105% and 106%	121% and 117%	116% and 110%	120% and 125%	107%	107% and 104%
O=C1C(N2CCOCC2)=C(I)C(=O)c2ncccc21	19.2%	91.2%	69.5%	97.8%	59%	79.3%	54.5%	69.8%	65.1%	75.4%
C=C(C)[C@@H]1CC[C@]2(C(=O)O)CC[C@]3(C)[C@H](CC[C@@H]4[C@@]5(C)CCC(N)C(C)(C)[C@@H]5CC[C@]43C)[C@@H]12 (stereo not given in full)	-8.86% (active)	-33.6% (active)	20.8%	96.6%	36.8%	106%	74.4%	-31.5% (active)	93.1%	69.7%
O=C(Cn1cc(CN2CCN(c3ccnc4cc(Cl)ccc34)CC2)nn1)Nc1cccc([N+](=O)[O-])c1	33%	57.6%	74.7%	96.4%	92.4%	76.1%	-94.7% (active)	87.9%	82.6%	100%
Fc1ccc(NC(c2ccc(F)cc2)C2CCN(CCCCc3ccccc3)CC2)cc1 (stereo not given)	-40.5% (active)	-17.6% (active)	-21.9% (active)	59.1%	50.6%	64.6%	55.9%	34%	71.7%	49.5%
COc1cc2c(cc1OCCCOC1=C=C=C(c3ccc4c(c3)c3cc(-c5ccc(OCCCOc6cc7c(cc6OC)C(=O)N6CCC[C@H]6C=N7)cc5)ccc3n4S(=O)(=O)c3ccc(C)cc3)C=C1)N=C[C@@H]1CCCN1C2=O	-74% (active)	17.9%	23.9%	113%	58.2%	93.7%	14%	0.652% (active)	2.22% (active)	94%
Cc1cc(N2CCN(CC(=O)Nc3ccc4c(ccn4Cc4ccccc4)c3)CC2)nc(N2CCCCCC2)n1	29.2%	41.5%	31.6%	75.6%	51.8%	48.2%	42.3%	62.8%	62.8%	39.6%
N#C/C(=C\c1ccc(Br)cc1)n1nnc2c(F)cccc21	23.1%	-20.2% (active)	7.76% (active)	1.16% (active)	14.1%	40.7%	-24.3% (active)	-51.1% (active)	11%	2.56% (active)
COc1ccc(-c2nc(Cl)c3c(C)nn(-c4ccc(F)cc4)c3n2)cc1	103%	102%	99.2%	110%	107%	102%	109%	106%	103%	112%
